Screens from PubChem.
CR mimetic SO = caloric restriction mimetics inhibiting age-related superoxide in yeast. AID 2690. S. cerevisiae aged cells, superoxide DHE fluorescence; hits give low values. superoxide response (% of plate mean), % at 10 µM. 330,000 compounds, 0.18% hits;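 active = superoxide response under a set limit, about three screen SD below normal, cut at about 65% in these data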;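 note: yeast aged for seven days with compound at 30 °C before DHE staining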
M18AAP inhibitor = PfM18AAP enzyme inhibition. recombinant PfM18AAP, H-Glu-NHMec fluorogenic cleavage. inhibition, % at 7.35 µM. 290,000 compounds, 1.2% hits. AID 1822;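 active = inhibition above the campaign mean inhibition over all tested compounds plus 3 SD, cut at about 28% in these data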
CendR NRP1 mod = alters CendR peptide binding to human NRP-1; O14786; FAM-RPARPAR peptide binding to NRP-1, fluorescence polarization; inhibition, % at 25 µM; 360,000 compounds, 0.85% hits;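 active = inhibition or corrected inhibition above about 18%, plus a signal ratio from 0.5 to 1.5, limit read from the data, passing the limit was not always enough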
ALR inh = human ALR oxidase inhibition via reduced H2O2. P55789. 290,000 compounds, 3.8% hits. purified ALR, DTT oxidation, H2O2 HRP-luminol luminescence. inhibition, % (no concentration beside the values);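 active = mean replicate inhibition above about 79%, with every replicate also reaching it, limit read from the data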
Target sequence (P55789 whole entry, looked up): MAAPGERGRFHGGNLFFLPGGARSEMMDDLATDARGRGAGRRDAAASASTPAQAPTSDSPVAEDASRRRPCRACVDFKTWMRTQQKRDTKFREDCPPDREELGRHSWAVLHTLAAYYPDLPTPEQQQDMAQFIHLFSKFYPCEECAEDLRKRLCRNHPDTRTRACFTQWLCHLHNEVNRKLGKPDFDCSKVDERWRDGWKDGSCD
APOBEC3G inh = blocks human APOBEC3G single-stranded DNA deamination; recombinant A3G, ssDNA deamination FAM/TAMRA fluorescence; inhibition, % at 20 µM; 330,000 compounds, 0.28% hits;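 active = inhibition of at least 40% at 20 µM, with no more than 30% in the related APOBEC3A deaminase screen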
APOBEC3A inh = blocks human APOBEC3A ssDNA deamination. inhibition, % at 20 µM. recombinant A3A, FAM/TAMRA ssDNA deamination fluorescence. P31941. AID 493011. 330,000 compounds, 0.41% hits;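 active = at least 40% inhibition at 20 µM here, with at most 30% in a related deaminase screen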
Target sequence (P31941 whole entry, looked up): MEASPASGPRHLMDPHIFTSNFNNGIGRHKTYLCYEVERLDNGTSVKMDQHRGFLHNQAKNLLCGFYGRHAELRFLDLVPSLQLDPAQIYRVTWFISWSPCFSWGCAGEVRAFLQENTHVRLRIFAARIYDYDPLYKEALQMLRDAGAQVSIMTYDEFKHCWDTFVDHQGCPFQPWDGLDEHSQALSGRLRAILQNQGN
Each line names hits and unclear results; the compound was inactive in the other large screens. Only some compounds are listed: those with a hit (about 5.2% of all), similar ones and a draw of the others.

O=C(O)/C=C\C(=O)Nc1ccc(Oc2ccccc2)cc1	none
Cc1ccccc1-c1ccc(Nc2ccc(N3CCOCC3)cc2)nn1	ALR inh 93
CC1(C)Cc2cccc(OCC(=O)N3CCN(c4ccc(F)cc4)CC3)c2O1	none (no result: M18AAP inhibitor, ALR inh)
O=C1c2ccc([N+](=O)[O-])cc2S(=O)(=O)N1Cc1ccccc1	none
O=C(c1ccccc1)N1CCN=C1SCc1ccc([N+](=O)[O-])cc1	ALR inh 99
Cn1c2c(c(=O)n(C)c1=O)C(NC(=O)c1ccco1)(C(F)(F)F)C(=O)N2 (stereo not drawn)	none
O=C(C1CCCC1)N1CCC(CC2CC(c3cccc(Br)c3)=NO2)(C(=O)NCC2CCCCC2)CC1 (stereo not drawn)	none
O=C(COc1ccc(Cl)cc1Br)N1CCN(c2ccccc2)CC1	CendR NRP1 mod 33.9
CC1CCC2C(C1)Nc1c(C(=O)O)cccc1C2(C)C (stereo not drawn)	ALR inh 98
Cn1c(CNc2nc3ccccc3n2CCN2CCCCC2)nc2ccccc21	none
O=C(/C=C/[C@H]1O[C@@H](n2cnc3c(NC(=O)c4ccccc4)ncnc32)[C@H](O)[C@@H]1O)NCc1ccco1	CendR NRP1 mod 21.7 (no result: CR mimetic SO, M18AAP inhibitor, ALR inh, APOBEC3G inh, APOBEC3A inh)
Oc1c(Br)cc(Br)cc1C=Nc1cccnc1	M18AAP inhibitor 30 (no result: ALR inh)
CC1CC2=C(C(=O)O1)C(c1ccc(Cl)cc1)Nc1ccccc1N2 (stereo not drawn)	ALR inh 99
CCCCc1ccc(S(=O)(=O)N2CCC3(CC2)OCCO3)cc1	CendR NRP1 mod 32.6
CN1CCN(CCCNC(=O)C2CCN(c3nnc(-n4cccc4)s3)CC2)CC1	none
CCc1noc(C)c1C(=O)Nc1cc(S(=O)(=O)N2CCOCC2)ccc1OCC(F)(F)F	none (no result: M18AAP inhibitor)
Cc1onc(-c2ccccc2)c1C(=O)NCC1CCCO1 (stereo not drawn)	none
COc1ccc(-c2nc(CS(=O)CC(=O)NCCc3ccc(OC)c(OC)c3)c(C)o2)cc1 (stereo not drawn)	ALR inh 98
COc1ccc(C(=O)N2CCCC(Nc3ccc(C)c(C)c3)C2)cc1 (stereo not drawn)	ALR inh 98
COc1cc2c(cc1NC(=O)CSc1cccc[n+]1[O-])oc1ccccc12	ALR inh 96
Oc1cccc(C=NCc2ccccc2)c1O	none
COC(=O)c1c(NC(=O)C(=O)NCCCN2CCOCC2)sc2c1CCC2	none
O=C(CCCc1c[nH]c2ccccc12)NCC1COc2ccccc2O1 (stereo not drawn)	ALR inh 98
NC(=O)c1ccc(-c2nnn(CC(=O)Nc3cccc(S(=O)(=O)N4CCCC4)c3)n2)cc1	none (no result: M18AAP inhibitor)
O=C(CSc1nnc(Cc2ccccc2)n1-c1ccccc1)NNC(=O)Cc1ccccc1	ALR inh 98
O=C1NN(c2ccccc2)C(=O)/C1=C\c1ccccc1OCC(=O)N1CCOCC1	ALR inh 99
Cc1[nH]c2ccccc2c1SCC(=O)NC1CCCCC1	ALR inh 80.1
C(=N\Nc1ncnc2ccccc12)/c1ccccc1	ALR inh 97
CCCCCC/C(C)=C1/SC(=S)NC1=O	none
C=CCc1cccc(/C=N/n2c(C)nnc2C)c1O	CendR NRP1 mod 19.5
CCOc1ccc(NCc2cccn2-c2nnc(N3CCC(C(=O)NCCCN4CCCCC4C)CC3)s2)cc1 (stereo not drawn)	ALR inh 99
NCCCC[C@@H](C(=O)N1CCNCC1)n1cc(CN)nn1	none (no result: M18AAP inhibitor)
Cc1[nH]c2ccccc2c1/C=C(\C#N)S(=O)(=O)c1ccccc1	ALR inh 97.2
CN(C)c1cccc(C(=O)Nc2cccc(F)c2)c1	ALR inh 98.2
O=C(Nc1ccccc1N1CCN(C(=O)c2ccc(Cl)cc2)CC1)c1cccnc1	none
CC(C)(C)C1CCC(OCC(O)CN2CCN(Cc3ccccc3)CC2)CC1 (stereo not drawn)	none
CC(C)OCC(O)CCc1n[nH]c(=S)n1-c1ccccc1 (stereo not drawn)	ALR inh 88
O=C(C1=C[C@H](c2ccc3c(c2)OCO3)C[C@H](OCCCCO)O1)N1CCOCC1	none (no result: CR mimetic SO)
COC(CNC(=O)CSCc1nc(-c2ccc(SC)cc2)oc1C)OC	ALR inh 99
CCOc1ccc(CCNC(=O)CCc2nc(-c3ccc(OC)cc3)no2)cc1OCC	none
CCOc1ccc(CCNC(=O)CS(=O)Cc2nc(-c3ccc(OC)cc3)oc2C)cc1OCC (stereo not drawn)	ALR inh 99
